Compounds with a hit are over-represented: about 3.7% of the library has one in this group of screens.
BoNT F protease = blocks Botulinum neurotoxin F light chain protease; Multiplex microsphere protease cleavage assay, flow cytometry; inhibition, % at 10 µM; 360,000 compounds, 0.22% hits; AID 588497; in the data active means inhibition above about 35%, passing the limit was not always enough; inconclusive means no clear call, values can overlap the other calls; further: plate controls were buffer without enzyme for full effect and enzyme alone for no effect
MazEF act = MazEF (E. coli) toxin RNase activation; FAM/BHQ RNA-DNA oligo cleavage fluorescence, 5 h; activation, % at 20 µM; 350,000 compounds, 0.32% hits; AID 504720; in the data active means activation above about 50%
BoNT A protease = BoNT A light chain protease inhibition | multiplex microsphere protease substrate cleavage, flow cytometry | inhibition, % at 10 µM | 360,000 compounds, 0.17% hits; further: plate controls were buffer without enzyme for full effect and enzyme alone for no effect
Anthrax LF inh2 = anthrax lethal factor protease inhibition; P15917; inhibition, % at 10 µM; 360,000 compounds, 0.12% hits; multiplex microsphere protease cleavage assay, LF; further: plate controls were buffer without enzyme for full effect and enzyme alone for no effect
Target sequence (P15917 whole entry, looked up): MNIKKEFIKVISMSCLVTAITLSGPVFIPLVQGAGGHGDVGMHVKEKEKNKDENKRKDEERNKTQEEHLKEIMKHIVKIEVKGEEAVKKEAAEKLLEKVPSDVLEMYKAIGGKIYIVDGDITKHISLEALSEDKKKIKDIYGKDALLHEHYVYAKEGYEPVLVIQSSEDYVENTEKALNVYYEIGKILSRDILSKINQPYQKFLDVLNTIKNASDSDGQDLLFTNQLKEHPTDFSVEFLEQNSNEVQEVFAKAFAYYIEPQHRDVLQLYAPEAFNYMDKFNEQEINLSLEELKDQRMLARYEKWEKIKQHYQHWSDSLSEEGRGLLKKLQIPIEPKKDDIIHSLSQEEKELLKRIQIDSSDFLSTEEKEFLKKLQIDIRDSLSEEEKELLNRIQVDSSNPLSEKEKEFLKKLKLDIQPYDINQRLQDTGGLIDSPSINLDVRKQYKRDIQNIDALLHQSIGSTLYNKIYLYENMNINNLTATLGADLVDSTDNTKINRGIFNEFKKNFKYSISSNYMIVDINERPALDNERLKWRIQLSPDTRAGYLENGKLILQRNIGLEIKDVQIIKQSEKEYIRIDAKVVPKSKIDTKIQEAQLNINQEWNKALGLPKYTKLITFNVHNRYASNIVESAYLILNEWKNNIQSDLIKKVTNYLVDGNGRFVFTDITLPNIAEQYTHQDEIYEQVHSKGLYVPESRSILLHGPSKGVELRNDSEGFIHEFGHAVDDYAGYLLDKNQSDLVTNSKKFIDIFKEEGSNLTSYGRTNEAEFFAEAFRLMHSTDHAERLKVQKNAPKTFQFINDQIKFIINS
Autofluor counter = counter-screen for toxin protease inhibitors: compound fluorescence; compound autofluorescence counterscreen, microsphere flow cytometry; hits give high values; 360,000 compounds, 3.1% hits; fluorescence intensity (no concentration beside the values); in the data active means fluorescence intensity above about 16000; inconclusive means no clear call, values can overlap the other calls
Numbers without * were called inactive; ? = inconclusive; nt = no result shown. Unless noted, no stated cut-off is given here; in the data, active means inhibition above about 30%; inconclusive means no clear call, values can overlap the other calls; inactive means below that.

SMILES	BoNT F protease	MazEF act	BoNT A protease	Anthrax LF inh2	Autofluor counter
COc1ccccc1N1CCN(S(=O)(=O)c2ccccc2)CC1	2	-7	3	-8	19619*
Cc1ccc(N(C(=O)Cn2nnc(-c3cccs3)n2)C(C(=O)NC2CCCC2)c2ccncc2)cc1 (stereo unspecified)	-3	-11	-2	-1	22784*
CCCN(CCC)CCCNS(=O)(=O)c1ccc2c(c1)oc(=O)n2C	-11	-4	?	-8	23740*
CNC(=O)C[C@@H]1C(=O)N(Cc2ccccc2)CC1(C)C	-3	9	0	-7	2977
CC(C)(CC(=O)O)CC(=O)Nc1ccc(Cl)c(Cl)c1	?	-1	?	-4	5745
O=C1N=C(N2CCOCC2)SC1=C1CCCCC1	4	-2	1	-1	20921*
COc1ccc(S(=O)(=O)Nc2cccc(S(=O)(=O)NC3=NCCC3)c2)cc1[N+](=O)[O-]	11	-1	-1	0	5895
Cc1cc(C)nc(N2CCC(C(=O)NCc3cccc(C(F)(F)F)c3)CC2)n1	17	2	-1	-6	4485
CCOC(=O)Cc1cc(=O)c2c(=O)n(-c3ccccc3)[nH]c2[nH]1	2	-10	2	-2	22135*
CCOC(=O)[C@H]1[C@H]2COc3ccc(C)cc3[C@@H]2N2C(=O)[C@@H](C)NC(=O)[C@@]12C	1	5	0	8	4078
Cc1cccc(-c2nnn3c2nc(NCCc2ccc(S(N)(=O)=O)cc2)c2ccccc23)c1	-1	5	1	4	7386
NC(=O)NC(CC(=O)NNC(=O)c1ccccn1)c1ccccc1Cl (stereo unspecified)	-4	8	-1	4	7986
O=C(CSCc1cccc(Br)c1)N1CCOCC1	-5	0	-2	-1	23815*
CC(=O)NC(Cc1c[nH]c2ccccc12)C(=O)NCCc1ccccn1 (stereo unspecified)	8	-1	-1	0	4411
CCOCCC(=O)Nc1cc(Cl)ccc1OC	1	3	1	-2	22752*
CCn1cc(C(=O)OCC(=O)c2cc(C)n(-c3ccc(OC(F)F)cc3)c2C)c(=O)c2ccc(C)nc21	-4	-13	-1	1	2371
COC(=O)c1ccc(Oc2nc(Nc3ccccc3)nc(N(C)C)n2)cc1	-6	1	-4	0	20995*
O=C(Nc1cccc(O)c1)c1cccc(S(=O)(=O)N2CCCCCC2)c1	-4	0	2	10	3670
Cc1ccc2c(c1)N(CCC(=O)NCCN1CCOCC1)C(=O)CO2	-3	3	-1	0	20041*
Cc1ccc(C(=O)NCC(=O)N2CCc3ccccc3C2)cc1C	?	5	-6	-1	3953
Cc1ccc(CN(C)C(=O)c2ccc(S(=O)(=O)N(C)c3ccccc3)cc2)o1	5	7	0	1	6153
Cc1nn(-c2ccccc2)c(C)c1/C=N/N1CCN(c2ccccc2)CC1	-6	-6	-2	-6	20444*
Cc1cccc(OCc2nnc(N)s2)c1	-3	1	?	-4	24413*
Cc1cc(C)c(C(=O)CSc2nc3ccccc3c(=O)[nH]2)cc1C	-5	4	-1	-2	4376
COc1ccc(C(=O)CSc2nnc(-c3ccc(S(=O)(=O)N4CCOCC4)cc3)o2)cc1	-4	-8	-3	-1	20449*
SMILES	BoNT F protease	MazEF act	BoNT A protease	Anthrax LF inh2	Autofluor counter
CN(CC(=O)NCCc1ccc(S(N)(=O)=O)cc1)S(=O)(=O)c1cccc2nsnc12	4	-10	1	1	4424
Nn1c(SCC(=O)Nc2cccc(F)c2)nnc1C1CCCCC1	4	0	1	-3	22029*
COc1ccc(C2C(=O)N(CCc3ccccc3)CC(=O)N2C2CCCC2)cc1 (stereo unspecified)	0	-7	-2	-1	23925*
Cc1ccccc1OC1C(=O)N(Cc2ccc3c(c2)OCO3)C1c1sccc1C (stereo unspecified)	4	-6	?	-3	22460*
O=[N+]([O-])c1ccc(N2CCCCC2)c(Cl)c1N1CCCCC1	-1	-4	1	2	19380*
COc1cc(C2NC(=O)NC(C)=C2C(C)=O)cc(OC)c1OC (stereo unspecified)	-3	-6	0	0	4234
NC(=O)C1CCN(Cc2nc3cc(Cl)ccc3c(=O)[nH]2)CC1	-1	-4	0	1	2847
Cc1c(NS(=O)(=O)c2ccc3[nH]c(=O)[nH]c3c2)c(=O)n(-c2ccccc2)n1C	6	-2	6	1	20240*

Screening results deposited in PubChem by several laboratories.
